Results from PubChem BioAssay AID602289 (National Center for Advancing Translational Sciences (NCATS), 2012).
The campaign covered roughly 2,400 compounds. About 40 (2%) were called active. Not shown: some 1% with an inconclusive outcome.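 How the source made its calls: active means inhibition at or above 60%; inconclusive means inhibition from 0% up to below 60%; inactive means no inhibition observed.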 For the sample, actives were picked, then their nearest neighbours and some compounds at random.

test: qHTS Assay for Small Molecule Inhibitors of Mitochondrial Division or Activators of Mitochondrial Fusion: Hit Validation in Malachite Green Assay; conditions: purified GTPase, malachite green phosphate release, A650; active compounds read high;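 on inhibition: plate controls were DMSO wells with GTPase for no effect and protein-free buffer wells for full effect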
Outline: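 Compound preincubated 10 min with protein (final 0.6 uM) in Hepes/Pipes pH 7.0 buffer containing 5 mM MgCl2 and 150 mM NaCl; GTP added to 100 uM final and hydrolysed 90 min at 30 C. EDTA-quenched Pi measured with malachite green against phosphate standards.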

inhibition, active:
NC(=O)c1cc(Cc2ccccc2)sc1NC(=O)c1ccco1 102%, Cc1cc(SCC(=O)c2ccc(Cl)cc2)nc(=O)[nH]1 96.8%, Oc1c(I)cc(Cl)c2cccnc12 66.8%, CNc1ccc(Br)cc(C(=O)/C=C/c2ccc(OC)cc2OC)c1=O 90.1%

inhibition, inactive:
Cc1ccccc1Nc1nc(N)nc(CSc2nc3ccccc3s2)n1, COc1cccc(C(Nc2ccccn2)c2c(NC(=O)c3ccco3)sc(C)c2C)c1 (stereo not drawn), CCOc1ccc(C(=O)CCN2CCCCC2)cc1, O=c1[nH]c(C2CC2)nc2sc3c(c12)CCCC3, O=C(Nc1ccccc1N1CCCC1)c1ccc2ccccc2c1, O=[N+]([O-])c1ccc(S(=O)(=O)N2CCN(C3CCN(Cc4ccccc4)CC3)CC2)cc1, O=C(c1cn(Cc2ccccc2)nc1-c1ccc(Cl)cc1)N1CCN(c2ccccn2)CC1, CC(CNc1nc2ccccc2n2cnnc12)c1ccccc1 (stereo not drawn), Cc1c(/C=N\NC(=O)C2COc3ccc(C(C)(C)C)cc3O2)c2ccccc2n1C (stereo not drawn), S=C(Nc1ccc(Oc2ccccc2)cc1)NC1CCCCC1, COc1ccc(S(=O)(=O)N(C(=O)c2ccncc2)c2ccc3oc4c(c3c2)CCCC4)cc1, O=[N+]([O-])c1ccccc1SN(Cc1ccccc1)c1ccccn1, CCC(C)c1ccc(N(CC(=O)NC(C)(C)C)C(=O)CNC(=O)c2cccs2)cc1 (stereo not drawn), CCc1ccccc1N(CC(=O)NCCc1ccccc1)C(=O)CCC(=O)Nc1ccccn1, Cn1c(=O)c2c(nc(Oc3ccccc3Cl)n2C)n(C)c1=O, COc1cccc(C(=O)NC2CCN(C(=O)N3c4ccccc4Sc4ccccc43)CC2)c1, O=C(c1cc(S(=O)(=O)N2CCN(c3ccccc3)CC2)ccc1Cl)N1CCCCCCC1, COc1ccc(-c2nn(-c3ccccc3)cc2/C=N/Nc2ccc3ccccc3n2)cc1OC, O=C(c1cc(COc2cccc3cnccc23)on1)N1CCC(c2ccccc2Cl)C1 (stereo not drawn), O=C(NCc1ccc2c(c1)OCO2)c1ccc(CSCc2ccc(Cl)cc2)o1, O=C(O)c1ccccc1CSc1nc2ccccc2n1Cc1ccccc1C(=O)O, COc1ccc(C(=O)Nc2nc(-c3cccs3)cs2)cc1, CCc1nnc(NC(=O)C2c3ccccc3Oc3ccccc32)s1, Cn1c2ccccc2c2c(C(=O)N3CCN(c4ccccc4)CC3)cn(C3CCCC3)c(=O)c21, C=C(C)Cn1c(N2CC(C)CC(C)C2)nc2c1c(=O)[nH]c(=O)n2C (stereo not drawn), COc1ccccc1C1CC(c2ccc(Br)cc2)=NN1C(=O)c1cccnc1 (stereo not drawn), O=c1oc2cc(O)c(Cl)cc2c2ccccc12, O=C(/C=C/c1ccccc1Cl)c1ccc[nH]1, CCOC(=O)c1ccc(NC(=S)N2CCSC2c2ccc(Cl)cc2)cc1 (stereo not drawn)
